30 compounds from PubChem BioAssay (Tox21) can be followed below.

The target in assay [1] is Acetylcholinesterase (Homo sapiens) (UniProt P22303). Put plainly: Acetylcholinesterase (AChE) small molecule antagonists: enzyme-based qHTS assay with human liver microsomes (AID 1347399; calls by dose curve; further: nearly all actives have a fitted effect of over 60% in size). The conditions noted are these: Potency: qHTS inhibition; outcome: qHTS inhibition. The method in brief: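 Recombinant human AChE (50 mU/mL in the enzyme mix) and human liver microsomes (0.25 mg/mL final) were preincubated with compound and NADPH (0.25 mg/mL final) for 30 min at 37 C. Acetylthiocholine/DTNB was then added; thiocholine was read colorimetrically after 10 min at room temperature.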
Sequence of Acetylcholinesterase (Homo sapiens) (P22303 whole entry, looked up): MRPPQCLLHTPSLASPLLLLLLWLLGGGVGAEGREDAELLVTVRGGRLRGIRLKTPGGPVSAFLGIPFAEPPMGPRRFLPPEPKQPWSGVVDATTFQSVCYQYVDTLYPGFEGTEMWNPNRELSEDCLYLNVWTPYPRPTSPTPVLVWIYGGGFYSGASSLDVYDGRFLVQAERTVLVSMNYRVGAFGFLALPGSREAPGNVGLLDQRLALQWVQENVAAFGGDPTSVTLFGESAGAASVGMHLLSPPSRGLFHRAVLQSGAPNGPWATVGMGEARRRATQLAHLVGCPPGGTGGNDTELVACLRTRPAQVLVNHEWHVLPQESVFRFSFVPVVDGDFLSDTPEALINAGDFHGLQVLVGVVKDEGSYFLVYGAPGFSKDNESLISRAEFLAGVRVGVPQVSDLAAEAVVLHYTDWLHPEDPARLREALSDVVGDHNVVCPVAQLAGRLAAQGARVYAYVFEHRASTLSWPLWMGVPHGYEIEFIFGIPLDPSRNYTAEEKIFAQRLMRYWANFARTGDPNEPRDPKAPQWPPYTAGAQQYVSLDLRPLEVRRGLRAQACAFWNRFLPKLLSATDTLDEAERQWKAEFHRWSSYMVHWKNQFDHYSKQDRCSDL

The target in assay [2] is Cytochrome P450 2D6 (Homo sapiens) (UniProt P10635). Description: Cytochrome P450 Family 2 Subfamily D Member 6 (CYP2D6) small molecule antagonists: luciferase reporter qHTS assay (AID 1671196). Further: nearly all actives have a fitted effect of over 50% in size. Further: potency means the concentration at half of the fitted maximal effect. The method, boiled down: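 Room-temperature luminescent CYP2D6 activity assay: compound preincubated 10 min with enzyme–substrate mix, NADPH-initiated reaction 1 h, detection reagent 20 min before reading.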
Sequence of Cytochrome P450 2D6 (Homo sapiens) (P10635 whole entry, looked up): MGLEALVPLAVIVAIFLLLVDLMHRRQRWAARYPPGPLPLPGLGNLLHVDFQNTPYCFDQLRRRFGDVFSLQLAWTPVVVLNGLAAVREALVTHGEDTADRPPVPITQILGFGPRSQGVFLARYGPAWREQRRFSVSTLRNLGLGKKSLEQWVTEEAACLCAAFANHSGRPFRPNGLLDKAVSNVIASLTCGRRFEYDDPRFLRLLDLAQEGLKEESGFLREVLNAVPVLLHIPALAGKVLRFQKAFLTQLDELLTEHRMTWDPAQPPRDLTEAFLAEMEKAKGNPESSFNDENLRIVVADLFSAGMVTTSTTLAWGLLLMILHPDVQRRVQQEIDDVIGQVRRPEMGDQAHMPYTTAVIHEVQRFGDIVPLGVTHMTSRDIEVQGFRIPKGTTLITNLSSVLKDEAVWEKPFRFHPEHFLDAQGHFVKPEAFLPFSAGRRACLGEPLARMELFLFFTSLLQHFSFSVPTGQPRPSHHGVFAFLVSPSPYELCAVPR
For orientation: In a reporter assay the amount or activity of a reporter protein is the signal.

Assay [3] addresses Cytochrome P450 2C19 (Homo sapiens) (UniProt P33261). Description: Cytochrome P450 Family 2 Subfamily C Member 19 (CYP2C19) small molecule antagonists: luciferase reporter qHTS assay (AID 1671197). Further: nearly all actives have a fitted effect of over 65% in size. Further: potency means the concentration at half of the fitted maximal effect. The method, boiled down:
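Light output is proportional to CYP2C19 activity: proluciferin substrate is converted to luciferin, then detected by a luciferin detection reagent that also stops the 1 h, 37C NADPH-driven reaction. Ketoconazole serves as positive control.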

The target of assay [4] is Cytochrome P450 2C9 (Homo sapiens) (UniProt P11712). Put plainly: Cytochrome P450 Family 2 Subfamily C Member 9 (CYP2C9) small molecule antagonists: luciferase reporter qHTS assay (AID 1671198). Further: nearly all actives have a fitted effect of over 50% in size. Further: potency means the concentration at half of the fitted maximal effect. The method in brief:
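Enzyme-substrate mix preincubated with compound 10 min at room temperature; reaction started with NADPH regeneration solution, 1 h 37C. Luminescent luciferin product read after 20 min detection reagent.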

Assay [5] addresses Cytochrome P450 1A2 (Homo sapiens) (UniProt P05177). Put plainly: Cytochrome P450 Family 1 Subfamily A Member 2 (CYP1A2) small molecule antagonists: luciferase reporter qHTS assay (AID 1671199). Further: nearly all actives have a fitted effect of over 50% in size. Further: potency means the concentration at half of the fitted maximal effect. The method, boiled down:
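Room-temperature CYP1A2 reaction with proluciferin substrate: compounds added from DMSO, 10 min preincubation, NADPH regeneration for 1 h. Luciferin detection reagent then added; luminescence recorded as RLU.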

Assay [6] deals with Voltage-gated inwardly rectifying potassium channel KCNH2 (Homo sapiens) (UniProt Q12809). Put plainly: Human Ether-a-go-go-Related Gene (hERG) channel small molecule antagonists: fluorescence cell-based qHTS assay (AID 1671200). Further: nearly all actives have a fitted effect of over 50% in size. Further: potency means the concentration at half of the fitted maximal effect. The method, boiled down:
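Thallium flux as potassium surrogate: FluxOR II dye loaded 1 h at room temperature into hERG-expressing U2OS cells, then stimulus buffer added after 10 min. Kinetic 480 nm excitation/540 nm emission read, 2 min.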

Assay [7] concerns the target Cytochrome P450 3A4 (Homo sapiens) (UniProt P08684). Description: Cytochrome P450 Family 3 Subfamily A Member 4 (CYP3A4) small molecule antagonists: luciferase reporter qHTS assay (AID 1671201). Further: nearly all actives have a fitted effect of over 50% in size. Further: potency means the concentration at half of the fitted maximal effect. The method, boiled down: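 Recombinant human CYP3A4 converts a proluciferin substrate to luciferin over 1 h at room temperature after NADPH regeneration solution is added (compound preincubated 10 min); detection reagent stops reaction, luminescence read 20 min later as relative units.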

In assay [8] the target is Acetylcholinesterase (Homo sapiens) (UniProt P22303). Put plainly: Acetylcholinesterase (AChE) small molecule antagonists: enzyme-based qHTS assay (AID 1347397; calls by dose curve; further: nearly all actives have a fitted effect of over 55% in size; further: potency means the concentration at half of the fitted maximal effect). To be noted: Potency: AChE enzyme activity inhibition; outcome: AChE enzyme activity inhibition. The method in brief:
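First, recombinant human AChE (50 mU/mL as dispensed) received test compound or DMSO. Second, plates stood 30 min at room temperature. Third, DTNB and acetylthiocholine were added, followed by 10 min at room temperature and colorimetric detection.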

Assay [9] shares this target. Put plainly: Acetylcholinesterase (AChE) small molecule antagonists: fluorescence cell-based qHTS assay (AID 1347398; calls by dose curve; further: nearly all actives have a fitted effect of over 50% in size; further: potency means the concentration at half of the fitted maximal effect). To be noted: Potency: AChE activity; outcome: AChE activity. The method, boiled down: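 Homogeneous quantitative HTS format. SH-SY5Y cells seeded at 2,000 per well settle overnight at 37 C. Compound pretreatment runs 30 min (37 C, 5% CO2); substrate/probe mix then reacts 40 min at RT before reading 490/520 nm.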
Background: Quantitative high-throughput screening tests each substance at several concentrations.

Several values for one entry are separate records, joined by “and”; a condition that tells them apart may be missing. Equal entries are not always repeated. Inconclusive results are not listed. The source holds several records for some structures; these can differ, active in one and inactive in another. Activity calls are given as the source filed them. Unless noted, the call rests on the fitted dose curve; in most records, active means well fitted curve in the direction sought with a large enough effect in the repeat runs; inconclusive means weak or mixed curves; inactive means no such curve, though single readings can be large; an effect the other way counts as inactive or inconclusive.

Sequence of Cytochrome P450 2C9 (Homo sapiens) (P11712 whole entry, looked up): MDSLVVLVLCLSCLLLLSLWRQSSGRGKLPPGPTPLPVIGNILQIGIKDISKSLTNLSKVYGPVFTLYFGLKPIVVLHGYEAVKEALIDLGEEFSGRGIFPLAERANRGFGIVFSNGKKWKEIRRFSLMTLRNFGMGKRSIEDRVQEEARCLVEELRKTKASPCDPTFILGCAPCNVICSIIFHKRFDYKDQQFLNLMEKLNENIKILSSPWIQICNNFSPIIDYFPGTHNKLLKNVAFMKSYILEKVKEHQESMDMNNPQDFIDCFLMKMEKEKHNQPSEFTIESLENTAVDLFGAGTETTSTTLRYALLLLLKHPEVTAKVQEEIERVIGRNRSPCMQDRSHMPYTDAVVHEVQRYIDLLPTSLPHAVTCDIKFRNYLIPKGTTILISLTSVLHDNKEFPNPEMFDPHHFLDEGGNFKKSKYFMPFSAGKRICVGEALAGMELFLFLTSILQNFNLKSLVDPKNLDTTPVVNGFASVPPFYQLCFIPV
Sequence of Cytochrome P450 2C19 (Homo sapiens) (P33261 whole entry, looked up): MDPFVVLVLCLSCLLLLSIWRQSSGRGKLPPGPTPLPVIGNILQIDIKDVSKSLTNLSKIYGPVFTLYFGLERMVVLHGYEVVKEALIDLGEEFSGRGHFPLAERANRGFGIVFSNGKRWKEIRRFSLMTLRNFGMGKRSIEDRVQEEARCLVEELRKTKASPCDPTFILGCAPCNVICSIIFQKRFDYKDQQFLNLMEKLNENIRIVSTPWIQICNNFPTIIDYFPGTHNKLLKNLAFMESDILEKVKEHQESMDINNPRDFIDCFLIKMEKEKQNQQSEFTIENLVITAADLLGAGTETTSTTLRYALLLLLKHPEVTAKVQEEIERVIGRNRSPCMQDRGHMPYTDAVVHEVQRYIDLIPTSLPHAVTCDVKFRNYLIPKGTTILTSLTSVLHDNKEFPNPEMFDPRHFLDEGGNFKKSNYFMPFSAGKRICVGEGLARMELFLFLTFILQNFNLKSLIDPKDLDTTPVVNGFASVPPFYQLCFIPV
Sequence of Cytochrome P450 1A2 (Homo sapiens) (P05177 whole entry, looked up): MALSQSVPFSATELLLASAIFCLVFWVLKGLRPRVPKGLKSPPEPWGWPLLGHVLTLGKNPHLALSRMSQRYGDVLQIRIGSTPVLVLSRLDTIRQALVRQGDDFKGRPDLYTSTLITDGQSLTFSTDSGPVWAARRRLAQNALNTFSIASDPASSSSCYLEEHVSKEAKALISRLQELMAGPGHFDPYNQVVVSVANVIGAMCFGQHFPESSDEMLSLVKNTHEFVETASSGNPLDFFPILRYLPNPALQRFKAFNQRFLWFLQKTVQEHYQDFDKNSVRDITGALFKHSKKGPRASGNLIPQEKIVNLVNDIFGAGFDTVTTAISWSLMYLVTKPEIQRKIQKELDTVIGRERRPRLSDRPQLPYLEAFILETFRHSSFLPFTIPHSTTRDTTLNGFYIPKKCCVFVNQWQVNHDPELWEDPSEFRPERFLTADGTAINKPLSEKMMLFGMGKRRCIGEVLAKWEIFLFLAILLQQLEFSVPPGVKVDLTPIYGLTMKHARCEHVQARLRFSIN
Sequence of Cytochrome P450 3A4 (Homo sapiens) (P08684 whole entry, looked up): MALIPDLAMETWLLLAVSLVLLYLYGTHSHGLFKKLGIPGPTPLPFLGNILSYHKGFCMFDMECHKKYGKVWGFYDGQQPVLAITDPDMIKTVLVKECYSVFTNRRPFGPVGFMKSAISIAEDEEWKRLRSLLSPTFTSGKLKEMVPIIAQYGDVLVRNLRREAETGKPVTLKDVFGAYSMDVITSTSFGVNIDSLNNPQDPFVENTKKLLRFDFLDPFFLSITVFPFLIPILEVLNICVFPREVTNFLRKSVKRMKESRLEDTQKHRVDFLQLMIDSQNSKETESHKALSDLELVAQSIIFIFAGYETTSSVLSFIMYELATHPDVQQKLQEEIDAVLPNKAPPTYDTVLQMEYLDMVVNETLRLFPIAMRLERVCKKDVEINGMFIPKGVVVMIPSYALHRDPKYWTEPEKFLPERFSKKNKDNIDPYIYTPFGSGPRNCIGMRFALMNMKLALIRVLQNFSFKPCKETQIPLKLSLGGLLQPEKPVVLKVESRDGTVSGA
Sequence of Voltage-gated inwardly rectifying potassium channel KCNH2 (Homo sapiens) (Q12809 whole entry, looked up): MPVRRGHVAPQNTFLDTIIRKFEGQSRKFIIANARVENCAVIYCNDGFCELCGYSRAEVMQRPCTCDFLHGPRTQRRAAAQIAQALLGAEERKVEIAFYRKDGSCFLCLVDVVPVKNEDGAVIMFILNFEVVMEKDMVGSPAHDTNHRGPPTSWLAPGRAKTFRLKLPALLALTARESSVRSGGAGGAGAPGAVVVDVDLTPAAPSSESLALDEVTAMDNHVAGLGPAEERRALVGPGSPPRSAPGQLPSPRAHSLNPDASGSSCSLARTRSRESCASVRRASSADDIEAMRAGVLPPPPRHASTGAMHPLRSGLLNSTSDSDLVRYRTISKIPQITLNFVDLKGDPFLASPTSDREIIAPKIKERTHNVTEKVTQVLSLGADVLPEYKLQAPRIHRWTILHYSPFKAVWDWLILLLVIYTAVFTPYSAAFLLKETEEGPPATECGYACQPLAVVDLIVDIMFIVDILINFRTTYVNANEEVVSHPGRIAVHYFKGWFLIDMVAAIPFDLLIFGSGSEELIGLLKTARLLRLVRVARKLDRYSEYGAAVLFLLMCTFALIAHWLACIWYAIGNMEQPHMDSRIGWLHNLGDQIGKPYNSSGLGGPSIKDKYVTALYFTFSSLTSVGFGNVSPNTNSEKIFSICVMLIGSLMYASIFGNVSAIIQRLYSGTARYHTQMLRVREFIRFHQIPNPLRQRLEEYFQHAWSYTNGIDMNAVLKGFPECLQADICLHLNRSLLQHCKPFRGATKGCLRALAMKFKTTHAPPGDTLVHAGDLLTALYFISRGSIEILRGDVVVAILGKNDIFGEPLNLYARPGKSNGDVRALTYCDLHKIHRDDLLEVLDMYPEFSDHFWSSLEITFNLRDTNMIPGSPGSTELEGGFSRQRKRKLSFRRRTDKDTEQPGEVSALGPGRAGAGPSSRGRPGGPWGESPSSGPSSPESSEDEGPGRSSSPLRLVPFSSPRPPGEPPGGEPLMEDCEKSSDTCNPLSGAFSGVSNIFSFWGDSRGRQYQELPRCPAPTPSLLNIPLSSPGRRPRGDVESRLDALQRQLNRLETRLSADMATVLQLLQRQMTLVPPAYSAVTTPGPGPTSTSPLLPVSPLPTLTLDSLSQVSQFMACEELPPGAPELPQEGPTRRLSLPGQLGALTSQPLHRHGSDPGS

With `Cc1ccc(S(=O)(=O)N[C@@H](CCCCN)C(=O)CCl)cc1`, the Potency entry in [1], in [4], in [5] and in assay [6] was “inactive” throughout. For the same compound, the Potency is 17.4 µM (active) in assay [2] and 38.9 µM (active) in [3].
Consider `Oc1ccc2c3c1O[C@H]1[C@@H](O)C=C[C@H]4[C@@H](C2)NCC[C@@]341`, for which the Potency entry in assay [3], in assay [4], in assay [5], in assay [6] and in [7] was “inactive” in each case.
Regarding `BrCc1ccc(Br)cc1`, the Potency result in assay [1], in assay [6] and in assay [7] was “inactive” in each case.
With `COc1ccc2c(C(=O)c3ccc(Cl)cc3)c(C)n(CC(=O)O)c2c1`, the Potency result in assay [8], in assay [1], in [2], in assay [5], in assay [6] and in [7] was “inactive” throughout.
Take `CC(C)(C)c1cc(O)ccc1O`: the Potency result in [8], in [1], in assay [6] and in [7] was “inactive” in each case. In addition, the Potency in [2] is 63.3 µM (active) and inactive; in assay [3], 39.9 µM (active) and 56.4 µM (active); in [5], 39.9 µM (active).
In the case of `CCCN1CCC[C@@H]2Cc3nc(N)ncc3C[C@H]21`, the Potency entry in [8], in [1], in assay [3], in [5], in [6] and in [7] was “inactive” throughout. The Potency in assay [2] is 11 µM (active).
For the compound `N[C@@H](Cc1ccc(Oc2cc(I)c(O)c(I)c2)c(I)c1)C(=O)O`, the Potency entry in assay [9], in assay [1], in assay [2], in assay [3], in [5] and in assay [6] was “inactive” in each case. The Potency in [4] was 11 µM (active).
Turning to `CCOC(=O)C(Cl)Cc1cc(-n2nc(C)n(C(F)F)c2=O)c(F)cc1Cl` (configuration not stated), the Potency result in assay [8] and in assay [1] was “inactive” throughout. Further, the Potency in assay [3] was 5.64 µM (active); in [4], 7.1 µM (active); in [5], 28.3 µM (active); in assay [6] it was 24.5 µM (active); in [7], 35.6 µM (active).
Regarding `C=CCN1CC[C@]23CCCC[C@H]2[C@H]1Cc1ccc(O)cc13`, the Potency entry in [4], in assay [5] and in assay [6] was “inactive” each time.
Turning to `CCOP(=S)(OCC)Oc1ccc(Cl)cc1Cl`, the Potency result in [8], in [1], in [2] and in assay [6] was “inactive” throughout. The Potency in assay [3] is 0.399 µM (active); in assay [4], 3.56 µM (active); in assay [5], 2.83 µM (active); in [7] it was 2.83 µM (active).
Regarding `CCC1(c2cccc(O)c2)CCCCN(C)C1` (configuration not stated), in assay [2], the Potency was 15.5 µM (active). The Potency result in assay [3], in assay [5] and in [7] was “inactive” each time.
On to `CCC1(CC)C(=O)C=CNC1=O`, for which the Potency result in assay [8], in assay [9], in assay [1], in assay [6] and in assay [7] was “inactive” throughout. For the same compound, in assay [5], the Potency is 15.5 µM (active).
In the case of `Cn1c(N)nc2c3cccnc3ccc21`, the Potency result in [8], in assay [1], in assay [3] and in assay [7] was “inactive” throughout. For the same compound, the Potency in assay [2] is 12 µM (active); in assay [5], 16.9 µM (active).
As for `CCc1cc(OC)c(C[C@H](C)N)cc1OC`, the Potency in assay [2] was 4.16 µM (active); in assay [5], 20.9 µM (active). The Potency result in assay [3], in assay [4] and in assay [6] was “inactive” each time.
On to `c1cncc([C@@H]2CCCCN2)c1`, for which the Potency entry in assay [8], in [9], in assay [1] and in [6] was “inactive” throughout. The Potency in [3] is 39.9 µM (active).
For the compound `C[C@H](CN1CCOCC1)C(C(=O)N1CCCC1)(c1ccccc1)c1ccccc1`, the Potency result in assay [8], in assay [1], in assay [5] and in [6] was “inactive” throughout. Also, the Potency in assay [2] was 43.3 µM (active); in [3] it was 96.9 µM (active).
`COc1ccc(CN2CCNCC2)c(OC)c1OC`: the Potency result in [8], in assay [9], in [1] and in assay [6] was “inactive” in each case.
For the compound `Cc1cccc2sc3nncn3c12`, the Potency result in [8], in assay [1], in assay [3], in assay [4] and in assay [6] was “inactive” in each case. Besides, the Potency in [2] is 15.9 µM (active); in [5] it was 31.7 µM (active); in assay [7] it was 20 µM (active).
Turning to `CS(=O)(=O)c1ccc(C(=O)C2C(=O)CCCC2=O)c(Cl)c1COCC(F)(F)F`, the Potency result in assay [8], in assay [1], in assay [2], in assay [3], in assay [5] and in assay [6] was “inactive” each time. The Potency in assay [4] is 6.33 µM (active).
With `CCOC(=O)C(SP(=S)(OC)OC)c1ccccc1` (configuration not stated), the Potency is 71 µM (active) in assay [8]; 22.4 µM (active) in assay [9]; 44.8 µM (active) in [2]; 0.283 µM (active) in assay [3]; 1.26 µM (active) in assay [4]; 3.17 µM (active) in [5]. The Potency in [7] is 2.83 µM (active).
Take `CCCN1CCC[C@@H]2Cc3[nH]ncc3C[C@H]21`: the Potency entry in assay [8], in assay [1], in assay [3], in [4], in assay [5] and in assay [6] was “inactive” each time. In [7], the Potency entry was “inactive”. Moreover, the Potency in assay [2] is 30.9 µM (active).
On to `C[C@@H](N)[C@@H](O)c1ccccc1`, for which the Potency in [2] is 17.4 µM (active); in assay [3], 21.9 µM (active). In addition, the Potency result in assay [5], in assay [6] and in [7] was “inactive” in each case.
With `O=c1[nH]c2ccccc2o1`, the Potency result in [8], in [9], in assay [1], in assay [4], in assay [6] and in [7] was “inactive” throughout.
As for `CN1C(=O)COc2c(C(=O)NC3CN4CCC3CC4)cc(Cl)cc21` (configuration not stated), the Potency entry in assay [1], in [2], in [3], in assay [4], in [5] and in assay [6] was “inactive” throughout. Also, in [7], the Potency result is “inactive”.
Turning to `N#CC(Br)(Br)C(N)=O`, the Potency in assay [2] was 71 µM (active). Besides, the Potency result in assay [5], in assay [6] and in assay [7] was “inactive” each time.
As to `CC[C@H](O)C(C[C@H](C)N(C)C)(c1ccccc1)c1ccccc1`, the Potency result in assay [8], in [1], in assay [3], in assay [4] and in assay [5] was “inactive” throughout. Further, the Potency in assay [2] is 1.44 µM (active).
`O=c1[nH]oc2c1CCNC2`: the Potency entry in [8], in [1], in assay [2], in assay [3], in assay [4] and in assay [5] was “inactive” each time. Further, the Potency entry in assay [6] and in assay [7] was “inactive” in each case.
On to `C[N+]1(C)CCCCC1`, for which the Potency result in [2], in assay [3], in assay [6] and in [7] was “inactive” throughout.
For `O=[N+]([O-])c1cccc(CCl)c1`, the Potency result in [6] was “inactive”.
As for `CCCC(C)C1(CC)C(=O)N=C(S)NC1=O` (configuration not stated), the Potency result in assay [6] is “inactive”.
